Sm TGR inh: inhibitors of Schistosoma mansoni thioredoxin glutathione reductase; Q962Y6; purified TGR, DTNB reduction, TNB absorbance 405 nm; Potency, µM (titrated, usually from 114 µM), for inactives: at the top dose activity change, negative = inhibition, hits mostly inhibitors; hit rate 3% among 360,000; note: nearly all actives have a fitted effect of over 60% in size
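TGR 20 nM + NADPH 100 uM (dispensed conc.), cpd preinc 15 min RT; start with NADPH (500 uM addition) then DTNB (15 mM addition). Kinetic TNB absorbance, 405 nm filter. Four-parameter Hill fit across titration.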
AmpC inh detg: inhibitors of E. coli AmpC beta-lactamase with detergent. Potency, µM (top dose mostly 114 µM), for the others: top-dose activity change, negative = inhibition, actives largely listed as inhibitors. AID 485294. hit rate 0.041% among 370,000. AmpC hydrolysis of nitrocefin, absorbance 480 nm, 0.01% Triton. P00811;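 note: 0% = no-compound wells and -100% = no-enzyme wells; nearly all actives have a fitted effect of over 25% in size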
Target sequence (P00811 whole entry, looked up): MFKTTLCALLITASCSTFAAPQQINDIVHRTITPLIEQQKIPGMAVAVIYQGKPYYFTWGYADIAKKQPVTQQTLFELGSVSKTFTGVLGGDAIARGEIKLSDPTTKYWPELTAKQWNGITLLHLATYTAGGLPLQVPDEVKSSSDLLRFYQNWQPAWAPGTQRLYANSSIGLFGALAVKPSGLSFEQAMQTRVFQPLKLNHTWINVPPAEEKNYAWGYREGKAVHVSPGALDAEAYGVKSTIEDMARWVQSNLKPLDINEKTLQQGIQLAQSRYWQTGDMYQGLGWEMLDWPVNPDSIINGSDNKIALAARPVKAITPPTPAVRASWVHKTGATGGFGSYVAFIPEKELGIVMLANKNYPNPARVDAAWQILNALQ
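20 mM phosphate pH 7.0 + 0.01% (detergent screen) or 0.0001% Triton X-100; 5.3 nM AmpC reagent; cpd preinc 15 min RT; nitrocefin (800 uM stock) to start; A480 q20 s × 4 min; Activity was normalised to no-enzyme and no-compound control wells.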
AmpC inh no detg: inhibitors of E. coli AmpC beta-lactamase without detergent; Potency, µM (doses to about 57.1 µM), without a hit: at the top dose activity change, negative = inhibition, actives largely listed as inhibitors; hit rate 0.52% among 330,000; P00811; AmpC nitrocefin hydrolysis, absorbance 480 nm, 0.0001% Triton;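 note: plate controls were no compound for no effect and no enzyme for full effect; nearly all actives have a fitted effect of over 20% in size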
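20 mM phosphate pH 7.0 + 0.01% (detergent screen) or 0.0001% Triton X-100; 5.3 nM AmpC reagent; cpd preinc 15 min RT; nitrocefin (800 uM stock) to start; A480 q20 s × 4 min; Activity was normalised to no-enzyme and no-compound control wells.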
Numbers without * were called inactive; u = inconclusive; x = not tested or not shown; [ ] = another dose, or the depositor's remark. In the library only some 3.3% were active in any assay of this set; here they are far more common. Calls come from the whole dose curve; as a rule, active = well fitted curve in the direction sought with a large enough effect; inconclusive = small, poorly fitted or top-dose-only effect, or another doubt; inactive = no such curve, though single readings can be large; an effect the other way counts as inactive or inconclusive. Unless noted, % is set by controls: 0 for no effect and ±100 for the full control effect; potency is the fitted concentration of half-maximal effect.

SMILES	Sm TGR inh	AmpC inh detg	AmpC inh no detg
CCc1ccc(NC(=O)CNC(=O)[C@@H]2Cc3ccccc3CN2)cc1	1%	-1%	-13%
CCOC(=O)c1sc2nc(CC(=O)OC)nc(NCCN(CC)CC)c2c1C	-16%	2%	39%
COc1ccc2c(c1)CCc1c-2nc2ccccc2c1N1CCOCC1	40µM*	-12%	11%
Cc1cccc(Nc2ccc3nonc3c2[N+](=O)[O-])c1C	-21%	2%	-16%
Cc1ccc(C(=O)/C=C/C(=O)c2ccc(C)cc2)cc1	2.2µM*	-2%	-18%
Cc1ccn(S(=O)(=O)c2ccc3oc(=O)ccc3c2)n1	9%	-10%	-10%
COCCn1c(COc2cccc(OC)c2)nnc1SCC(=O)NC1CCCCC1	-2%	7%	44%
Cn1cnc([N+](=O)[O-])c1Sc1ccc(Br)cc1	22µM*	-14%	-20%
CSc1ccccc1NC(=O)c1noc2c1CCC2	-30%	25µM*	-57%
CCCCC1=CC2=C(c3ccco3)C(=O)C(C)(OC(=O)c3ccc(OC)cc3)C(=O)C2=CN1CCCCO (configuration not stated)	u	2%	107%
NS(=O)(=O)c1cccc(NC(=O)COC(=O)Cc2ccc(S(=O)(=O)N3CCCCC3)s2)c1	-18%	-5%	32µM*
CCNC(=O)CC1C(=O)N(c2cccc(OC)c2)C(=O)N1Cc1ccc(OC)c(OC)c1 (configuration not stated)	-8%	-4%	x
O=C(CN1CCCc2ccccc21)NC(=O)NCc1ccco1	-31%	-3%	-29%
Cc1ccc(CN2CCN(Cc3ccc4cc(F)ccc4n3)CC2CCO)o1 (configuration not stated)	18µM*	-5%	57%
COc1ccc(N2CCN(c3ccc(NC(=O)NN)cc3)CC2)cc1	-14%	-10%	-24%
COc1ccc(OC)c(NC(=O)c2c(NCc3ccc(OC)c(OC)c3)sc3c2CCC(C)C3)c1 (configuration not stated)	-1%	5%	x
O=C(NCc1ccc(F)cc1)C1CCN(S(=O)(=O)c2ccc3c(c2)CCCN3C(=O)C2CCC2)CC1	4%	-4%	x
CCOc1ccccc1NC(=O)CCc1nnc2ccc(N3CCC4(CC3)OCCO4)nn12	8%	-2%	69%
CCCCNC(=O)c1ccc(NS(=O)(=O)c2ccc3[nH]c(=O)[nH]c3c2)cc1	-4%	5%	-40%
COc1ccc(-n2c(CN3CCOCC3)nc3ccc([N+](=O)[O-])cc3c2=O)c(OC)c1	45µM*	-12%	96%
Cc1cc(NC(=O)c2ccccc2)ncc1NC(=O)c1ccco1	22µM*	-1%	-3%
Cc1ccc(SCc2[nH]nc3c2C(c2ccc(C)o2)C(C#N)=C(N)O3)cc1 (configuration not stated)	25µM*	2%	-47%
Oc1ccc(CN2CCCCC2)c2cccnc12	0%	-1%	-17%
COc1ccc(CCN(C)C2CC(=O)N(c3ccccc3)C2=O)cc1OC (configuration not stated)	11µM*	2%	23%
COCCCN=C(c1ccco1)n1c(=S)nc(-c2ccco2)n(CCCOC)c1=S	20µM*	-2%	-15%
SMILES	Sm TGR inh	AmpC inh detg	AmpC inh no detg
COc1ccc(OC)c(NC(=O)COC(=O)c2ccc(OC)c(S(=O)(=O)N3CCOCC3)c2)c1	-10%	-1%	3%
Cc1ccc(-n2nc3c(c2NC(=O)c2ccco2)CS(=O)C3)cc1 (configuration not stated)	-33%	7%	0%
COCCNC(=O)/C(C#N)=C/c1c(N2CCCCCC2)nc2ccccn2c1=O	11%	4%	45%
Cc1ccc2sc(N(CCCN(C)C)C(=O)CCS(=O)(=O)c3ccccc3)nc2c1C	7.1µM*	-4%	158%
O=C(C1=NN[C@@H]2C(=O)N(c3ccccc3C(F)(F)F)C(=O)[C@H]12)c1ccc2ccccc2n1	-11%	-1%	12%
Cc1ccc2[nH]c(=O)c(CN(Cc3ccc4c(c3)OCO4)Cc3nnnn3Cc3ccco3)cc2c1	u	u	20%
C[n+]1c2ccccc2nc2ccc(NCCO)cc21	10µM*	3%	-7%
CCCCCNC(=O)c1ccc(NS(=O)(=O)c2ccc3[nH]c(=O)[nH]c3c2)cc1	25µM*	7%	0%
O=C(Cc1ccc(Br)cc1)OCC(=O)N1CCOCC1	x	x	-2%
Cc1cc2nc(-c3ccc(Br)cc3)cc(C(F)(F)F)n2n1	-10%	-1%	x
CCOc1ccccc1C(=O)N/N=C/c1coc2ccc(Cl)cc2c1=O	5%	4%	-33%
COc1ccc(CN2CCC(=O)N([C@H](CO)c3ccccc3)CC2)cc1	2%	-7%	14%
CCCCCCCCCCC[N+](C)(C)CC/C=C1/c2ccccc2Sc2ccc(Cl)cc21	1.8µM*	-11%	176%
O=C(NCC(c1ccc(Cl)cc1)N1CCCCC1)c1ccccc1 (configuration not stated)	-6%	18%	x
COC(=O)C(CC(=O)c1ccc(Br)cc1)n1ccnc1 (configuration not stated)	0.28µM*	-2%	-26%
CCCNC(=O)COC(=O)/C=C/c1ccco1	45µM*	-1%	-11%
CC(=O)N1CCc2ccc(C(=O)CN3CCN(c4cccc(C)c4C)CC3)cc21	u	-13%	7%
COC(=O)c1cccc(-c2ccc(C(c3c(C)[nH][nH]c3=O)c3c(C)[nH][nH]c3=O)o2)c1	14µM*	0%	-47%
C=C[C@]1(C)C[C@@H](OC(=O)CSCCN(CC)CC)[C@]2(C)C(C)CC[C@]3(CCC(=O)[C@H]32)[C@@H](C)[C@@H]1O (some centres not stated)	0%	u	75%
C=CCNC(=S)NNC(=O)CCC(O)CCCCC (configuration not stated)	-21%	u	-3%
CN1CCN(S(=O)(=O)c2ccc(NC(=S)NC(=O)c3ccc(Cl)cc3)cc2)CC1	22µM*	2%	90%
Oc1c(Cl)cc(CN2CCCCC2)c2cccnc12	4.5µM*	1%	-13%
Cc1ccc(NC(=S)Nc2cccc3cnccc23)cc1C	u	1%	-22%
COc1ccc(C(C)=O)cc1CC(=O)NC1CCCCCC1	-1%	-16%	-11%
Cc1cc2cc(CN(Cc3ccc4c(c3)OCO4)Cc3nnnn3C3CCCC3)c(=O)[nH]c2cc1C	3%	u	-8%
SMILES	Sm TGR inh	AmpC inh detg	AmpC inh no detg
COc1cccc(-c2nc(CS(=O)(=O)CC(=O)N3CCCCC3)c(C)o2)c1	u	2%	30%
Cc1ccc(Cl)cc1N1CCN(S(=O)(=O)c2cc3c(cc2C)NC(=O)CO3)CC1	-4%	-5%	-45%
Cc1cccc(Sc2ccc([N+](=O)[O-])cc2[N+](=O)[O-])n1	-30%	-10%	-12%
N#Cc1ccc(-c2ccc(OCC3CNC(=O)O3)cc2)cc1 (configuration not stated)	2%	5%	-2%
CCC1Oc2ccc(C)cc2N(CC(=O)N(Cc2ccncc2)Cc2ccco2)C1=O (configuration not stated)	22µM*	-2%	96%
Cc1cc(F)ccc1N1CCC(N2CCN(CCC(C)C)C(CCO)C2)CC1 (configuration not stated)	2%	0%	57%
Cc1cc(Nc2ccc(O)cc2)ccc1N	2µM*	5%	-22%
COc1cccc(N2CCc3c(C)nc4ccc(Cl)cc4c32)c1	1%	-10%	61%
COc1ccc(-c2cc(C(F)F)n3ncc(C(=O)N4CCc5ccccc54)c3n2)cc1	11µM*	0%	0%

Assay outcomes: PubChem BioAssay, National Center for Advancing Translational Sciences (NCATS)
